# Measurements reported in PubChem BioAssay (NCATS).
# “And” between values parts separate entries of the source, which are not always exact repeats. Equal entries are not always repeated. Inconclusive results are not listed. Entries that show only a call come without a potency. The source made the active and inactive calls. Unless noted, calls follow the shape of the dose curve; as a rule, active = well fitted curve in the direction sought with a large enough effect; inconclusive = small, poorly fitted or top-dose-only effect, or another doubt; inactive = no such curve, though single readings can be large; an effect the other way counts as inactive or inconclusive.
# Tests used:
# [1] = qHTS Assay for Lipid Storage Modulators (AID 1519; calls by dose curve); settings: Drosophila S3 cells, BODIPY lipid droplet/cell ratio, laser cytometry, cells loaded with oleic acid
# How it was run: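 Cells seeded at 5,000 per well were treated with compounds over a concentration series and loaded with oleic acid (400 uM, as added). Lipid droplet fluorescence (488 nm excitation, 500-530 nm channel) was read by laser-scanning cytometry and normalized to 20 uM Triacsin C.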
# [2] = molecular target: Endonuclease 4 (Escherichia coli (strain K12)) (UniProt P0A6C1); experiment: Counterscreen for APE1 Inhibitors: qHTS Validation Assay for Inhibitors of Endonuclease IV (AID 1708); settings: E. coli endonuclease IV, DNA cleavage fluorescence; series mostly up to 57.1 µM
# How it was run: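 Conditions: 2 nM enzyme, 50 nM TAMRA/BHQ-2 substrate, pH 7.5 Tris buffer with 2 mM MgCl2, RT. Compound preincubation 15 min; readout three fluorescence reads 60 s apart, third-minus-first.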
# [3] = qHTS for differential inhibitors of proliferation of Plasmodium falciparum line 7G8 (AID 1815); settings: Plasmodium falciparum 7G8 proliferation inhibition; series mostly up to 28.7 µM;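 also: parasite growth measured after three days of incubation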; also: potency is read from the fitted curve at half-maximal effect
# [4] = qHTS for differential inhibitors of proliferation of Plasmodium falciparum line GB4 (AID 1816); settings: Potency: Plasmodium falciparum GB4 proliferation inhibition; series mostly up to 28.7 µM;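 also: parasite growth measured after 72 h incubation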; also: potency is read from the fitted curve at half-maximal effect
# [5] = qHTS for differential inhibitors of proliferation of Plasmodium falciparum line W2 (AID 1883); settings: Potency: Plasmodium falciparum W2 proliferation inhibition; series mostly up to 28.7 µM;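 also: parasites grown with compound for 72 h before lysis and staining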; also: potency is read from the fitted curve at half-maximal effect
# [6] = molecular target: DNA repair nuclease/redox regulator APEX1 (Homo sapiens) (UniProt P27695); experiment: qHTS Validation Assay for Inhibitors of the Human Apurinic/apyrimidinic Endonuclease 1 (APE1) (AID 1705;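 also: TAMRA fluorescence gain over two minutes as APE1 cuts a quenched THF abasic duplex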); settings: purified APE1 endonuclease activity, fluorescence, titration; series mostly up to 57.1 µM
# Sequence of DNA repair nuclease/redox regulator APEX1 (Homo sapiens) (P27695 whole entry, looked up): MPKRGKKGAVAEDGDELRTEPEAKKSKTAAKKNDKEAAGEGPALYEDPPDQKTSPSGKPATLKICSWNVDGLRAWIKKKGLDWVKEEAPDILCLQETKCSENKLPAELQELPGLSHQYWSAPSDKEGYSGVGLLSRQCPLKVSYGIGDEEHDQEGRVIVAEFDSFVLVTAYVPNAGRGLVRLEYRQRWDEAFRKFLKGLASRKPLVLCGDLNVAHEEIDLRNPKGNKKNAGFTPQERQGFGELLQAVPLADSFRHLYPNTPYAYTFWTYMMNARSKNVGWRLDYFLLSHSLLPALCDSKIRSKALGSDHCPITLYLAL
# How it was run: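 Fluorogenic double-stranded THF abasic-site substrate (5'-TAMRA/3'-BHQ-2), 50 nM final. Enzyme preincubated with compound 15 min at room temperature, then substrate added. Kinetic fluorescence (ex 525/em 598 nm) read three times at 60 s intervals; activity taken as third-minus-first read difference.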
# [7] = Counterscreen for APE1 Inhibitors: Fluorescent Dye Displacement Validation Assay (AID 1707); settings: fluorescent dye displacement from DNA; series mostly up to 57.1 µM
# How it was run: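 Counterscreen flags promiscuous DNA binders: compounds displacing ThO from duplex DNA (abasic THF site, 50 nM) reduce 540 nm emission (480 nm excitation). ThO 250 nM final; Tris-HCl pH 7.5 with NaCl, MgCl2 and Tween-20.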
# [8] = qHTS for differential inhibitors of proliferation of Plasmodium falciparum line 3D7 (AID 1876); also: potency is read from the fitted curve at half-maximal effect; settings: P. falciparum 3D7 proliferation inhibition; series mostly up to 28.7 µM
# [9] = qHTS for differential inhibitors of proliferation of Plasmodium falciparum line D10 (AID 1877); settings: series mostly up to 28.7 µM;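 also: parasites grown with compound for 72 h before DNA staining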; also: potency is read from the fitted curve at half-maximal effect
# [10] = qHTS for differential inhibitors of proliferation of Plasmodium falciparum line Dd2 (AID 1882); settings: Potency: Plasmodium falciparum Dd2 proliferation inhibition; series mostly up to 28.7 µM; also: nearly all actives have a fitted effect of over 65% in size; also: potency is read from the fitted curve at half-maximal effect
# Text: NIH Molecular Libraries Probe Production Network [MLPCN]
# NIH National Institute of Allergy and Infectious Diseases [NIAID]
# NIH Chemical Genomics Center [NCGC]
# Assay Provider: Xinzhuan Su, NIAID
# Plasmodium falciparum is a virulent malarial parasite that kills 1-2 million people worldwide each year. Transmitted by mosquitoes, the sporozoite form of the parasite enters the blood stream to infect hepatocytes, where they become merozoites that infect red blood cells (erythrocytes). Within erythrocytes, merozoites begin a […] cycle of growth and division, after which the parasite is released to infect new red blood cells. Gametocytes, which form within erythrocytes as well, circulate in the bloodstream and are ingested by the mosquito, thereby completing the life cycle. To profile malarial isolates for differential chemical responses and to identify inhibitors of malarial growth, an assay that measures P. falciparum growth and replication within erythrocytes was employed. This assay uses a DNA binding fluorescent dye (SYBR Green) to detect parasite DNA following cell lysis. Because mature erythrocytes lack DNA, only Plasmodium-derived DNA is detected. The P. falciparum line Dd2, derived from a malarial isolate from […], was used.
# NCGC Assay Protocol Summary:
# The SYBR Green viability assay was adapted from a method described previously (Plouffe et al., 2008). For screening 3 ul culture medium was dispensed into 1536 well black clear bottom plates (Aurora Biotechnologies) using a Multidrop Combi (Thermo Fisher Scientific Inc.), 23 nL compounds in DMSO were added by a pin tool (Kalypsys), and 5 ul of erythrocytes infected with P. falciparum line Dd2 (0.3% parasitemia, 2.5% hematocrit final concentration) were added. The plates were incubated at 37 C in a humidified incubator in 5% CO2 for 72 h, and 2 ul lysis buffer (20 mM Tris HCl, 10 mM EDTA, […]% saponin, 1.6% triton X, 10X SYBR Green I supplied as 10,000X […] by Invitrogen) was added to each well. The plates were mixed for 25 sec with gentle shaking and incubated overnight at room temperature in the dark. The following morning, fluorescence intensity at 485(14) nm excitation and 535(25) nm emission wavelengths was measured on an EnVision (Perkin Elmer) plate reader. Plate reads were normalized relative to the control inhibitor (0.29 uM artemisinin) and vehicle (DMSO) wells present on each plate and then corrected by an algorithm using vehicle-only control plates at the beginning and end of the compound plate stack.
# Plouffe D, Brinker A, McNamara C, Henson K, Kato N, Kuhen K, Nagle A, Adrian F, Matzen JT, Anderson P, Nam TG, Gray NS, Chatterjee A, Janes J, Yan SF, Trager R, Caldwell JS, Schultz PG, Zhou Y, Winzeler EA. […] Proc Natl Acad Sci U S A. 2008, 105(26), pp 9059-64.
# [11] = measured here: cell count channel max response
# [12] = measured here: lipid channel max response
SMILES,"activity change, negative = inhibition ([1]; at 25.7 µM (top of the series))","activity change, negative = inhibition ([1]; at 57.5 µM (top of the series))","max response [1, 11]","max response [1, 12]",outcome [2],Potency [3],Potency [4],Potency [5],outcome [6],outcome [7],Potency [8],Potency [9],Potency [10]
Cc1cc(C(C)(C)C)cc(C)c1CC1=NCCN1,0.58% (inactive),0.173% (inactive),-1.09% and 8.12%,3.95% and 14.5%,inactive,7.94 µM (active),8.91 µM (active),5.62 µM (active),–,–,–,–,–
NC(=O)CN1CCCC1=O,-1.06% (inactive),8.11% (inactive),-2.61% and 10.4%,-4.04% and 22.9%,inactive,inactive,inactive,inactive,inactive,inactive,inactive,inactive,inactive
COc1ccc(C(=O)N2CCCC2=O)cc1,–,-0.445% (inactive),21.4%,19.3%,inactive,inactive,inactive,inactive,inactive,inactive,inactive,inactive,inactive
NC(N)=N/N=C/c1c(Cl)cccc1Cl,–,–,–,–,–,11.2 µM (active),11.2 µM (active),3.98 µM (active),–,–,6.31 µM (active),11.2 µM (active),–
CN1[C@@H]2CC[C@H]1CC(OC(=O)c1cc(Cl)cc(Cl)c1)C2 (stereo partly specified),–,4.19% (inactive),20.8%,27.7%,–,–,–,–,–,–,–,–,–
O=C(O)c1nn(Cc2ccc(Cl)cc2Cl)c2ccccc12,–,-2.04% (inactive),45.4%,43.5%,inactive,inactive,inactive,inactive,inactive,inactive,inactive,inactive,inactive
CCCCCCCCC(=O)NCc1ccc(O)c(OC)c1,–,-0.202% (inactive) and 0.982% (inactive),1.44% and 21.8%,3.12% and 22.1%,–,inactive,–,–,inactive,inactive,–,inactive,inactive
CC(N)C(=O)OC(C)(C)Cc1ccc(Cl)cc1 (stereo unspecified),–,9.94% (inactive),6.48%,18.3%,–,5.62 µM (active),1 µM (active),1.41 µM (active),inactive,inactive,–,inactive,5.62 µM (active)
